Measurements from PubChem BioAssay.

tested on: Sonic hedgehog protein (Shh); test: Sonic hedgehog microarray binding compounds – biochemical, small-molecule microarray, 635/667 nm fluorescence, primary screen (AID 1151); details: 635 nm fluorescence, higher = more signal;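 note: Shh protein binding to compounds spotted on small-molecule microarray slides; score combines spot fluorescence intensity with signal-to-noise across triplicate slides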

Point of comparison: `COc1ccc(CCNC(=O)[C@@]2(c3ccc([N+](=O)[O-])cc3)CC(=O)N(C(C)C)[C@@H]2c2ccc(CO)cc2)cc1`, composite z-score -0.775. Against it:
- C=C(COC)/C(=C/C[C@@H](OC(C)=O)c1cccc(OCCO)c1)c1cc(C(=O)OC)ccc1OC — higher, 0.654
- COCC(=C=CC[C@H](O)c1ccc(OCCO)cc1)C[C@H](O)c1ccccn1 — higher, 1.05
- CCOC(=O)[C@H]1C/C=C/C[C@H](C(=O)OCC)C(=O)O[C@H]2[C@@H](OC)O[C@H](CO)[C@@H](OC(=O)Nc3ccc(Br)cc3)[C@@H]2OC1=O — higher, 0.69
- CCN1C(C)=C(C(=O)OC)[C@@H](c2ccccc2)N2C(=O)[C@@]3(C(=O)OC)O[C@@]12[C@@H]1C(=O)N(c2ccccc2)C(=O)[C@@H]13 — higher, 0.798
- CC(C)N1CC=CC23O[C@@H]4/C=C\CCCOC(=O)C4[C@H]2C(=O)N(CCCCCO)[C@@H]3C1=O (stereo partly specified) — higher, -0.641
- C=C(COC)/C(=C/C[C@H](OC(C)=O)c1ccc(OCCO)cc1)c1cnc2ccccc2c1 — higher, 1.99
- COCCOC(=O)N1C(=O)[C@@]2(c3cc(C#CCNC(N)=O)ccc31)[C@H](c1ccc(OCCO)cc1)N1[C@H](c3ccccc3)[C@H](c3ccccc3)OC(=O)[C@H]1[C@@H]2C(=O)N1CCCCCCC1 — higher, 0.932
- CO[C@H]1COC(=O)[C@@H](OCc2ccccc2)C=C[C@H](C)[C@@H](OC)COC(=O)[C@H](OCc2ccccc2)C=C[C@@H]1C — higher, 0.537
- NC(=O)NCC#Cc1ccc2c(c1)[C@]1(C(=O)N2)[C@H](C(=O)N2CCCCCCC2)[C@H]2C(=O)O[C@H](c3ccccc3)[C@H](c3ccccc3)N2[C@@H]1c1ccccc1OCCO — higher, 0.81
- COCCCNC(=O)[C@@]1(Sc2ccc(C)cc2)CC(=O)N(Cc2cc(C(F)(F)F)cc(C(F)(F)F)c2)[C@@H]1c1ccc(CO)cc1I — higher, -0.612
- C=CCC1=C[C@H]2[C@H]([C@@H]3C=C[C@]2(CC=C)C(=O)[C@]32CO2)[C@@]2(CO2)C1=O — higher, 2.11
- O=C(NCc1ccccc1)[C@@]1(CCS(=O)(=O)c2ccccc2)COC(c2ccc(OCCCO)cc2)=N1 — higher, 0.331
- C=CCNC(=O)[C@H]1[C@@H]2C(=O)O[C@@H](c3ccccc3)[C@@H](c3ccccc3)N2[C@@H](c2ccccc2OCCO)[C@]12C(=O)N(C(=O)OCCOC)c1ccc(C#CCNC(N)=O)cc12 — higher, 0.633
- CCCCO[C@H]1C[C@H]2C(Br)=C[C@@]1(CO)C(=O)[C@]21CO1 — higher, 0.536
- CN1CCC(CCCO)=CC1C1CC1 (stereo unspecified) — higher, 1.23
- Cc1ccc(S[C@]2(C(=O)O)CC(=O)N(Cc3ccccc3)[C@@H]2c2ccc(CO)cc2)cc1 — higher, 0.0306
- C=CCc1cccc([C@@H]2[C@@H](C)CC[C@H]3C(=O)N4[C@H](c5cccc(CC=C)c5)[C@@H](C)CC[C@H]4C(=O)N23)c1 — higher, 0.946
- COc1ccc([Si](C)(C)[C@H]2[C@H](CCO)O[C@@]3(C(=O)N(Cc4ccc(N5CCCCC5=O)cc4)c4ccccc43)[C@@H]2C)cc1 — higher, 1.58
- CCCNC(=O)[C@@]1(Sc2ccc(C)cc2)CC(=O)N(Cc2ccccc2Cl)[C@@H]1c1ccc(CO)cc1 — higher, 1.86
- CO[C@H]1COC(=O)[C@H](CCSC)NC(=O)CC=C[C@@H](C)COC(=O)[C@@H](OCc2ccccc2)C=C[C@@H]1C — higher, 1.93
- C[C@@H]1CC[C@H]2C(=O)N3[C@@H](CC[C@@H](C)[C@@H]3c3cccc(N4CCOCC4)c3)C(=O)N2[C@H]1c1cccc(N2CCOCC2)c1 — higher, 0.106
- CO[C@]12C=C(Br)[C@@H](C[C@@H]1c1ccccc1)[C@@]1(CO1)C2=O — higher, 0.522
- C=CCC(OC(C)=O)[C@@H]1[C@@H](N(Cc2ccc(-c3ccccc3)cc2)C(=O)c2ccc(C)cc2)c2cc(OCCCO)ccc2N1C(=O)c1ccc(-c2ccccc2)cc1 (stereo partly specified) — higher, 0.0223
- CC(=O)NCCCC[C@@H]1NC(=O)[C@@H]2C[C@H](C(=O)NCCCCCCN(C)C)[C@H](c3ccc(O)cc3)N2C1=O — higher, 1.43
- O=C1c2ccccc2[C@](Cc2ccccc2I)(C(=O)NCc2ccccc2)[C@H](c2ccc(CO)cc2)N1Cc1ccccc1C(F)(F)F — higher, -0.197
